Reference: PubChem BioAssay (Tox21)
Results filed as inconclusive are left out. Unmarked numbers belong to inactive results. Calls come from the whole dose curve; as a rule, active = well fitted activation curve with a large enough effect in the repeat runs; inconclusive = weak or mixed curves; inactive = flat fitted curve, though single readings scatter. Non-standard residues stand in square brackets, D forms with d. Residues, ends and D or L forms follow the SMILES beside them. *: point of attachment. Sta = CC(C)C[C@H](N)[C@@H](O)CC(=O)O; Isovaleryl = CC(C)CC(=O)*

Assay: A CellTox Green Cytotoxicity Assay to monitor cytotoxicity in HEK293 cells - 8 hour (AID 1224884); note: nearly all actives have a fitted effect of over 35% in size
Conditions: CellTox Green fluorescence; series mostly up to 76.8 µM; cytotoxicity increase: at the top concentration
Excerpt: National Center for Advancing Translational Sciences [NCATS]
NIH Chemical Genomics Center [NCGC]
U.S. Environmental Protection Agency [EPA]
National Institutes of Environmental Health Sciences [NIEHS]
National Toxicology Program [NTP]
Cell-based models are critical for drug discovery. Determining the natural cytotoxic effects resulting from test compounds is an essential research activity. A CellTox Green Cytotoxicity Assay to monitor cytotoxicity in real time of continues cell culture during 40 hours of the compound treatment was used to screen Tox21 10K library compounds in Hek293 cells. CellTox Green Cytotoxicity Assay is a nonlytic, homogeneous, biofluorescent method to measure cytotoxicity in cell culture after experimental manipulation. The assay system uses a proprietary asymmetric cyanine dye that is excluded from viable cells but preferentially stains the dead cell's DNA. […] Viable cells produce no appreciable increases in fluorescence. Therefore, the fluorescence signal produced by the binding interaction with dead cell DNA is proportional to cytotoxicity.
The mixture of Hek293 cell suspension and reagents were dispensed at 600cells/6 ul/well in 1536-well tissue culture treated black solid bottom plates using a Multidrop dispenser. After the assay plates were incubated at a 37 C/5% CO2 incubator for 5 hours, 23 nL of compounds dissolved in DMSO, positive and negative controls was transferred to the assay plate by a pintool work station. The plates were incubated at 37 C for 40 hours. The fluorescence intensity were measured at 0h, 8h, 16h, 24h, 32h and 40h time points using ViewLux plate reader during compound treatment.
% is set by controls: 0 for no effect and ±100 for the full control effect.

SMILES | cytotoxicity increase
O=C1CCCc2c(O)cccc21 | -6.82% [at 35.3 µM]
COc1cc(C(=O)NC2CCCNC2)cc(OC)c1OC (stereo not given) | -0.0869% [at 35.3 µM]
C=CC(C)(CCC=C(C)C)OC(=O)C(C)C (stereo not given) | -5.45%
NNC(=O)OCc1ccccc1 | -1.3%
CCOC(=O)CC | -8.07%
C[Si](C)(C)O[Si](O)(O)O | -2.94%
C=CC(=O)OCCOCCOCC | -2.12%
O=C(c1ccccc1)c1cccc(O)c1 | 3.86%
C/C=C(\C)C=O | -17.5%
CCOCCOCCOC(C)=O | 6.39%
CC(C)(C)NCC(O)COc1cccc2c1CCC(=O)N2 (stereo not given) | -4.32% [at 35.3 µM]
CC1(C)C(=O)C(C)(C)C1=O | -4.13%
C/C(Cl)=C/CCl | 0.746%
CC(C)C(C)C | -9.27%
C[C@@H](CN1CC(=O)NC(=O)C1)N1CC(=O)NC(=O)C1 | 5.01% [at 35.3 µM]
CC(O)C(CO)C(C)O (stereo not given) | -0.102%
CCCc1ccc(O)c(OC)c1 | -12.5%
CC(C)(O)CCCC1=CCC(C=O)CC1 (stereo not given) | 1.44%
CCN1CCN(C(=O)N[C@@H](C(=O)N[C@@H]2C(=O)N3[C@@H]2SC(C)(C)[C@H]3C(=O)O)c2ccccc2)C(=O)C1=O | -3.72% [at 35.3 µM]
CCCCOCCCC | 20.3%

SMILES | cytotoxicity increase
Nc1cc(S(=O)(=O)O)ccc1O | 3.31%
CCCCCC(CC)OC(=O)CCCOc1ccc(Cl)cc1Cl (stereo not given) | 0.0217%
C=CCCCCCCCCCCCCCC | 2.81% [at 15.8 µM]
CCOC(=O)CN1CCCC1=O | -10.1% [at 35.3 µM]
CC(=O)OC1CCC(C(C)(C)C)CC1 (stereo not given) | 17.3%
CC(=O)c1c(C)cc(C(C)(C)C)cc1C | 19.1%
Nc1nc(Cl)cc(Cl)n1 | -0.593%
CC(C)CC(O)Cc1ccccc1 (stereo not given) | -0.86%
OCCC(F)(F)C(F)(F)C(F)(F)C(F)(F)C(F)(F)C(F)(F)F | 0.835%
COCc1nnc(-c2ccc[n+]([O-])c2)n1-c1c(Cl)c(Cl)cc2[nH]c(=O)c(=O)[nH]c12 | -11.9%
CCOC(=O)CC(C(C)=O)C(C)=O | -12.1%
CC(C)(C)C(=O)CC(=O)C(C)(C)C | -14.1%
COC(C)(C)CC(C)=O | 1.86%
CC/C=C\CCOC(=O)c1ccccc1 | 0.34%
CNCCc1ccccn1 | -5.35% [at 35.3 µM]
O=C1Nc2ccccc2C1=O | 15.8%
COCCCOc1cc(C[C@@H](C[C@H](N)[C@@H](O)C[C@H](C(=O)NCC(C)(C)C(N)=O)C(C)C)C(C)C)ccc1OC | -10.8% [at 35.3 µM]
CN(C)CCCN(C)C | -3.24% [at 6.97 µM]
CC(C)CC(=O)N[C@H](C(=O)N[C@H](C(=O)N[C@@H](CC(C)C)[C@@H](O)CC(=O)N[C@@H](C)C(=O)N[C@@H](CC(C)C)[C@@H](O)CC(=O)O)C(C)C)C(C)C (Isovaleryl-VV[Sta]A[Sta]-OH) | -5.12% [at 35.3 µM]
Cc1ccc(O)c(C(=O)c2ccccc2)c1 | -8.78%
